Test results reported in PubChem BioAssay (NCATS).
Results filed as inconclusive are left out. Activity calls are given as the source filed them. Unless noted, calls come from the whole dose curve.

Key:
[1] = Primary qHTS for inhibitors of SARS-S pseudo-typed particle cell entry (AID 1479145); conditions: SARS-S pseudotyped particle cell entry, luciferase reporter; series mostly up to 57.1 µM; note: nearly all actives have a fitted effect of over 45% in size; note: potency is the fitted concentration of half-maximal effect
[2] = Primary qHTS for Huh7 cytotoxicity: counterscreen for inhibitors of MERS-S pseudotyped particle cell entry (AID 1479147); conditions: cell viability read-out; series mostly up to 57.1 µM
[3] = Primary qHTS for inhibitors of MERS-S pseudo-typed particle cell entry (AID 1479149); conditions: MERS-S pseudotyped particle entry, luciferase; series mostly up to 57.1 µM; note: nearly all actives have a fitted effect of over 60% in size; note: potency is the fitted concentration of half-maximal effect
[4] = Primary qHTS for Vero E6 cytotoxicity: counterscreen for inhibitors of SARS-S pseudo-typed particle cell entry (AID 1479150); conditions: cell viability; series mostly up to 57.1 µM; note: potency is the fitted concentration of half-maximal effect
[5] = biological target: Calcium and integrin-binding protein 1 (Homo sapiens) (UniProt Q99828); test: Primary qHTS for Identification of Calcium Integrin Binding Protein 1 (CIB1) Competitor (AID 1508620; active = well fitted curve in the direction sought with a large enough effect; an effect the other way counts as inactive or inconclusive;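 note: GST tagged CIB1 binding a fluorescein labelled alphaIIb integrin peptide tracer; top concentration of the series differs between compounds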); conditions: CIB1-GST / FITC-alphaIIb peptide fluorescence polarization; series mostly up to 114 µM
Chain of Calcium and integrin-binding protein 1 (Homo sapiens) (Q99828 whole entry, looked up): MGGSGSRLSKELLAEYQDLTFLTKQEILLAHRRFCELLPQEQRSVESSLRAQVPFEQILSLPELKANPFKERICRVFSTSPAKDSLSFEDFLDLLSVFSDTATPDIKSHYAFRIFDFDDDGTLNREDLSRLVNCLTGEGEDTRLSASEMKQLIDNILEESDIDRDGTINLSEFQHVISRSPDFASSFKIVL
How it was run: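 Fluorescence polarization competition: GST-tagged CIB1 (1 uM final) preincubated with compound 15 min at room temperature, then FITC-labelled alphaIIb peptide (100 nM final) added. After 15 min at room temperature, polarization read at Ex 480/Em 540.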

[6] = Counterscreen qHTS for small molecule stabilizers of the endoplasmic reticulum resident proteome: GLuc-NoTag assay (AID 1508627; active = well fitted curve in the direction sought with a large enough effect; an effect the other way counts as inactive or inconclusive;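 note: SH-SY5Y cells given compound then 100 nM thapsigargin to empty ER calcium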); conditions: Gaussia luciferase NoTag secretion counterscreen, luminescence, thapsigargin 100 nM for final 4 h; series mostly up to 76.4 µM
How it was run: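 SH-SY5Y cells stably expressing constitutively secreted GLuc without SERCaMP tag, exposed to compound for 19 hr, then to 100 nM thapsigargin for 4 hr at 37C. Medium luciferase was read by coelenterazine luminescence without lysis.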

[7] = Confirmatory qHTS for small molecule stabilizers of the endoplasmic reticulum resident proteome: Secreted ER Calcium Modulated Protein (SERCaMP) assay (AID 1508628; active = well fitted curve in the direction sought with a large enough effect; an effect the other way counts as inactive or inconclusive;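 note: SH-SY5Y cells given compound 16 h then thapsigargin 100 nM for 4 h; nearly all actives have a fitted effect of over 40% in size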); conditions: SERCaMP secreted luciferase ER calcium/proteostasis reporter; series mostly up to 76.3 µM
How it was run: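 We seeded SH-SY5Y-GLuc-SERCaMP cells, added compounds (three concentrations in the primary run, eleven up to 76.6 uM in confirmation), incubated 16 h, depleted ER calcium with thapsigargin, and read luciferase 4 h later.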

Measured: Potency

Cc1ccc(C(=O)c2ccc(CC(=O)O)n2C)cc1
inactive: [1] | [2] | [3] | [4]

CCCCCC=CCC=CCCCCCCCC(=O)OCC
inactive: [1] | [2] | [3] | [4]

NS(=O)(=O)c1cc(C(=O)O)cc(N2CCCC2)c1Oc1ccccc1
inactive: [1] | [2] | [3] | [4]

COc1cnc(NS(=O)(=O)c2ccc(N)cc2)nc1
inactive: [1] | [2] | [3] | [4]

CCCCCC[C@@H](CCC)C(=O)O
inactive: [1] | [2] | [3] | [4]

OC[C@H]1O[C@H](O[C@]2(CCl)O[C@H](CCl)[C@@H](O)[C@@H]2O)[C@H](O)[C@@H](O)[C@H]1Cl
inactive: [1] | [2] | [3] | [4]

O=C(N[C@H](CO)[C@H](O)c1ccc([N+](=O)[O-])cc1)C(Cl)Cl
inactive: [1] | [2] | [3] | [4]

O=C(O)c1ccccc1Nc1cccc(C(F)(F)F)c1
inactive: [1] | [2] | [3] | [4]

C[C@H]1C[C@@H]2[C@H]([C@@H](O)C[C@@]3(C)[C@H]2CC[C@]3(O)C(=O)CO)[C@@]2(C)C=CC(=O)C=C12
inactive: [1] | [2] | [3] | [4]

Cc1ccc(C(C)C)c(O)c1
inactive: [1] | [2] | [3] | [4]

CCCCCCCCCCCCCCCCCCO
inactive: [1] | [2] | [3] | [4]

COc1ccc(O)cc1
inactive: [1] | [2] | [3] | [4]

CCCN1CCCC[C@H]1C(=O)Nc1c(C)cccc1C
inactive: [1] | [2] | [3] | [4]

OC[C@@H](O)[C@@H](O[C@@H]1O[C@H](CO)[C@H](O)[C@H](O)[C@H]1O)[C@H](O)[C@@H](O)CO
inactive: [1] | [2] | [3] | [4]

CC(C)(CO)[C@@H](O)C(=O)NCCCO
inactive: [1] | [2] | [3] | [4]

NS(=O)(=O)c1cc2c(cc1C(F)(F)F)NC(Cc1ccccc1)NS2(=O)=O (centres undefined)
inactive: [1] | [2] | [3] | [4]

Cc1cc(O)c2c(O)c3c(O)cccc3cc2c1
inactive: [1] | [2] | [3] | [4]

CC(=O)N(CC(O)CO)c1c(I)c(C(=O)NCCO)c(I)c(C(=O)NCC(O)CO)c1I (centres undefined)
inactive: [1] | [2] | [3] | [4]

Cc1cccc(C)c1NC(=O)CC12CCCN1CCC2
inactive: [1] | [2] | [3] | [4]

CC(=O)OCC(=O)[C@@]1(O)CC[C@H]2[C@@H]3CCC4=CC(=O)C=C[C@]4(C)[C@@]3(F)[C@@H](O)C[C@@]21C
inactive: [1] | [2] | [3] | [4]

CC(=O)Nc1ccccc1
inactive: [1] | [2] | [3] | [4]

CNNCc1ccc(C(=O)NC(C)C)cc1
inactive: [1] | [2] | [3] | [4]

CN(C)CCOC(=O)C(c1ccccc1)C1(O)CCCC1 (centres undefined)
inactive: [1] | [2] | [3] | [4]

CNC(=O)c1c(I)c(NC(C)=O)c(I)c(C(=O)O)c1I
inactive: [1] | [2] | [3] | [4]

NC(=O)c1cnccn1
inactive: [1] | [2] | [3] | [4]

Nc1ccn([C@@H]2CS[C@H](CO)O2)c(=O)n1
inactive: [1] | [2] | [3] | [4]

CC[C@H](C)[C@H](N)C(=O)O
inactive: [1] | [2] | [3] | [4]

CC(CSC(=O)c1ccccc1)C(=O)N1C[C@@H](Sc2ccccc2)C[C@H]1C(=O)O (some centres undefined)
inactive: [1] | [2] | [3] | [4]

CCn1ccc(NS(=O)(=O)c2ccc(N)cc2)nc1=O
inactive: [1] | [2] | [3] | [4]

C[C@](O)(CS(=O)(=O)c1ccc(F)cc1)C(=O)Nc1ccc(C#N)c(C(F)(F)F)c1
inactive: [5]

O=c1oc2ccccc2c(O)c1Cc1c(O)c2ccccc2oc1=O
inactive: [6] | [7]

O=C(O)CCCC[C@@H]1SC[C@@H]2NC(=O)N[C@@H]21
inactive: [1] | [2] | [4]

CC(C(=O)O)c1cccc(Oc2ccccc2)c1 (centres undefined)
inactive: [1] | [2] | [4]

C[C@@H]1CN(c2c(F)c(F)c3c(=O)c(C(=O)O)cn(C4CC4)c3c2F)C[C@H](C)N1
inactive: [2] | [3] | [4]

CC12CCC(CC1)C(C)(C)O2
inactive: [2] | [3] | [4]

CC(CCc1ccc(O)cc1)NCCc1ccc(O)c(O)c1 (centres undefined)
inactive: [2] | [3] | [4]

Cc1cc(OI)c(C(C)C)cc1-c1cc(C(C)C)c(OI)cc1C
inactive: [1] | [2] | [4]

CC(C)Cc1ccc(CC(=O)O)cc1
inactive: [2] | [3] | [4]

CCCc1ccc(OCC(=O)N2CCN(C(=O)COc3ccc(CCC)cc3OC)CC2)c(OC)c1
inactive: [1] | [2] | [4]

COc1cc(NS(C)(=O)=O)ccc1Nc1c2ccccc2nc2ccccc12
active: [1] 0.794 µM | [4] 25.1 µM

CC(=O)Nc1ccc(CC(=O)O)cc1
inactive: [1] | [2] | [4]

CCOC(=O)C1=C[C@@H](OC(CC)CC)[C@H](NC(C)=O)[C@@H](N)C1
inactive: [2] | [3] | [4]

CC(=O)Nc1c(I)cc(I)c(C(=O)O)c1I
inactive: [1] | [2] | [4]

Cc1c(C)c2c(c(C)c1O)CCC(C)(COc1ccc(CC3SC(=O)NC3=O)cc1)O2 (centres undefined)
inactive: [2] | [4]
active: [3] 25.1 µM

CC(C)[C@H]1C(=O)N2CCC[C@H]2[C@]2(O)O[C@](NC(=O)[C@@H]3C[C@@H]4c5cccc6[nH]cc(c56)C[C@H]4N(C)C3)(C(C)C)C(=O)N12
inactive: [1] | [2] | [4]

NC(N)=NC(=O)Cc1c(Cl)cccc1Cl
inactive: [1] | [2] | [4]

CC(C)[C@H](N)C(=O)OCCOCn1cnc2c(=O)[nH]c(N)nc21
inactive: [2] | [3] | [4]

c1ccc2sc(SN3CCOCC3)nc2c1
inactive: [1] | [3] | [4]

NCC[C@H](O)C(=O)N[C@@H]1C[C@H](N)[C@@H](O[C@H]2O[C@H](CN)[C@@H](O)[C@H](O)[C@@H]2O)[C@H](O)[C@@H]1O[C@H]1O[C@H](CO)[C@@H](O)[C@H](N)[C@@H]1O
inactive: [2] inactive [at 0.573 µM] | [3] inactive [at 0.573 µM]

CCN[C@H]1CN(CCCOC)S(=O)(=O)c2sc(S(N)(=O)=O)cc21
inactive: [1] | [2] | [4]
